In PubChem BioAssay AID1159580 (chemical genetic matrix, 2015):
Out of some 5,500 compounds screened, about 2,000 (36%) were called active. Another 18% or so got no clear call; they are omitted. Rule as the data show it: active = normalized growth mostly below about 0.91 (no sharp cut-off); inconclusive = no clear call, values can overlap the other calls; inactive = mostly above about 0.92. The list shows a part of the results.

Experiment: chemical genetic growth profiling, strain panel (AID 1159580);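 also: tested at 20 µM; growth read once vehicle control cultures reached saturation at 30 °C; 1 = growth at the plate median or of vehicle wells; lower values mean less growth of the strain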
Settings: growth OD
[1] = S. cerevisiae deletion strains, locus YAL013W, strain DEP1, stronger effect = lower value
[2] = S. cerevisiae deletion strains, locus YBR229C, strain ROT2, stronger effect = lower value
[3] = S. cerevisiae deletion strains, locus YDL101C, strain DUN1, stronger effect = lower value
[4] = S. cerevisiae deletion strains, locus YDR150W, strain NUM1, stronger effect = lower value
[5] = S. cerevisiae deletion strains, locus YEL061C, strain CIN8, stronger effect = lower value
[6] = S. cerevisiae deletion strains, locus YGR078C, strain PAC10, stronger effect = lower value
[7] = S. cerevisiae deletion strains, locus YHR030C, strain SLT2, stronger effect = lower value
[8] = S. cerevisiae deletion strains, locus YHR087W, strain rtc3, stronger effect = lower value
[9] = S. cerevisiae deletion strains, locus YJR043C, strain POL32, stronger effect = lower value
[10] = S. cerevisiae deletion strains, locus YJR075W, strain HOC1, stronger effect = lower value
[11] = S. cerevisiae deletion strains, locus YLR039C, strain RIC1, stronger effect = lower value
[12] = S. cerevisiae deletion strains, locus YLR058C, strain SHM2 (second series), stronger effect = lower value
[13] = S. cerevisiae deletion strains, locus YLR085C, strain ARP6, stronger effect = lower value
[14] = S. cerevisiae deletion strains, locus YLR262C, strain YPT6, stronger effect = lower value
[15] = S. cerevisiae deletion strains, locus YML094W, strain GIM5, stronger effect = lower value
[16] = S. cerevisiae deletion strains, locus YMR219W, strain ESC1, stronger effect = lower value
[17] = S. cerevisiae deletion strains, locus YMR263W, strain SAP30, stronger effect = lower value
[18] = S. cerevisiae deletion strains, locus YNL128W, strain TEP1, stronger effect = lower value
[19] = S. cerevisiae deletion strains, locus YNL153C, strain GIM3, stronger effect = lower value
[20] = S. cerevisiae deletion strains, locus YNL298W, strain CLA4 (second series), stronger effect = lower value
[21] = S. cerevisiae deletion strains, locus YNL322C, strain KRE1, stronger effect = lower value
[22] = S. cerevisiae deletion strains, locus YNR030W, strain Alg12, stronger effect = lower value
[23] = S. cerevisiae deletion strains, locus YPL055C, strain LGE1, stronger effect = lower value
[24] = S. cerevisiae deletion strains, locus YPL241C, strain CIN2, stronger effect = lower value
[25] = S. cerevisiae deletion strains, locus YPR135W, strain CTF4, stronger effect = lower value

Measured: normalized growth

COc1c([N+](=O)[O-])cc(C(F)(F)F)cc1[N+](=O)[O-]
active: [11] 0.486 | [14] 0.453
inactive: [1] 0.978 | [2] 1.01 | [3] 0.982 | [4] 0.964 | [5] 1.01 | [6] 0.975 | [7] 0.732 | [8] 1.04 | [9] 0.966 | [10] 1.03 | S. cerevisiae deletion strains, locus YKL190W, strain CNB1, stronger effect = lower value 0.998 | [12] 1.02 | [13] 0.823 | [15] 0.903 | [16] 1 | [17] 0.971 | [18] 0.976 | [19] 0.985 | [20] 0.946 | [21] 0.971 | [22] 0.975 | [23] 0.989 | [24] 0.95 | [25] 0.902 | S. cerevisiae strains, strain wild type, stronger effect = lower value 0.979

O=[N+]([O-])c1cc(C(F)(F)F)ccc1Oc1cc(C(F)(F)F)cc(C(F)(F)F)c1
inactive: [1] 1.03 | [2] 1 | [3] 1.04 | S. cerevisiae deletion strains, locus YDL134C, strain PPH21, stronger effect = lower value 0.982 | [4] 1.02 | [5] 1.03 | [6] 1.01 | [7] 1.03 | [8] 1.02 | [9] 0.996 | [10] 1.01 | [11] 1.02 | [12] 0.982 | [13] 1.01 | [14] 0.992 | [15] 1.12 | [16] 0.99 | [17] 0.993 | S. cerevisiae deletion strains, locus YMR307W, strain GAS1, stronger effect = lower value 1.12 | [18] 0.97 | [19] 1.03 | [20] 1.01 | [21] 1 | [22] 1.05 | [23] 1.09 | [24] 1.07 | [25] 1.12
